The list is not random: actives were taken first. Their share in the collection is about 4%.
tim23-1 inh: inhibits growth of tim23-1 mutant yeast; hit rate 1.3% among 330,000; S. cerevisiae tim23-1 growth, BacTiter-Glo luminescence, 24 h; inhibition, % at 20 µM;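 active means growth inhibition of the mutant yeast at or above 50%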;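 further: temperature-sensitive mutant grown at 25 °C; plate controls were DMSO-treated mutant yeast for no effect and medium wells lacking yeast for full effect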
NALP3 yeast inh: inhibitors of NALP3 inflammasome in yeast | hit rate 0.39% among 330,000 | inhibition, % at 10 µM | Yeast reconstituted NLRP3/ASC/caspase-1, beta-gal luminescence, 24 h;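 active means inhibition of 50% or more; inactive means inhibition below 50%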;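 further: plate controls were induced DMSO wells for no effect and uninduced yeast grown without galactose for full effect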
tim10-1 inh: inhibits growth of tim10-1 mutant yeast. S. cerevisiae tim10-1 ts strain growth, BacTiter-Glo, 24 h. inhibition, % at 20 µM. hit rate 2.2% among 330,000;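 active means inhibition of at least 40%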;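 further: mutant grown at 25 °C; 0% = DMSO wells with yeast and 100% = wells holding no yeast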
NALP1 inh: NALP1 inhibition | S. cerevisiae NALP1/ASC/caspase-1 growth, X-gal OD620, 72 h | inhibition, % at 10 µM | hit rate 0.61% among 280,000 | AID 2071; in the data active means inhibition mostly above about 24%, no sharp cut-off; inactive means mostly below about 32%
TIM10 inh: inhibits growth of TIM10 yeast strain; S. cerevisiae TIM10 strain growth, BacTiter-Glo luminescence, 24 h; inhibition, % at 10 µM; hit rate 1.4% among 330,000; AID 463195;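 active means inhibition of 40% or more at the single tested concentration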;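 further: wild-type TIM10 isogenic control strain grown at permissive 25 °C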
tim10-1 confirm: tim10-1 yeast growth inhibition, confirmed; shares compounds with tim10-1 inh; S. cerevisiae tim10-1 ts strain growth, BacTiter-Glo, 24 h; inhibition, % at 20 µM; hit rate 56% among 7,400; AID 463213;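 active means inhibition of yeast growth at or above a set limit in either of two repeat tests at 20 µM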;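 further: tim10-1 mutant grown at permissive 25 °C to find synthetic lethal compounds; 0% = DMSO yeast wells and 100% = medium wells without yeast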
TIM10 conf: TIM10 yeast growth inhibition, confirmed; shares compounds with TIM10 inh; S. cerevisiae tim10 strain growth, BacTiter-Glo luminescence, 24 h; inhibition, % at 10 µM; hit rate 63% among 4,600; AID 463215;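 active means inhibition of yeast growth at or above a set limit in either of two replicates at 10 µM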;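 further: this counterscreen used the strain with wild-type TIM10; 0% = yeast with DMSO and 100% = medium wells lacking yeast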
tim23-1 confirm: tim23-1 yeast growth inhibition, confirmed. shares compounds with tim23-1 inh. hit rate 83% among 4,400. inhibition, % at 20 µM. S. cerevisiae tim23-1 growth, BacTiter-Glo luminescence, 24 h;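 active means inhibition above about 39% in either of two replicate wells at 20 µM, limit read from the data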;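 further: temperature-sensitive tim23-1 mutant grown at 25 °C; 0% = DMSO wells with yeast and 100% = medium wells without yeast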
Active calls of the source: *; . = no result shown.

SMILES	tim23-1 inh	NALP3 yeast inh	tim10-1 inh	NALP1 inh	TIM10 inh	tim10-1 confirm	TIM10 conf	tim23-1 confirm
Cc1cc(C)c2c(CCl)cc(=O)oc2c1	62*	17	49*	.	42*	40*	40*	53*
O=[N+]([O-])c1cnc(Sc2ccncn2)s1	68*	23	47*	9	82*	49*	95*	53*
O=C(NCCc1c[nH]c2ccccc12)c1c(Cl)nc2sccn12	-10	-9	-12	21	-2	.	.	.
COc1ccccc1N1CCN(C(=O)C2CC2)CC1	26	11	-12	.	-13	.	.	.
c1ccc(-c2nnc(-c3c[nH]c4ccccc34)nc2-c2ccccc2)cc1	29	24	24	7	18	.	.	.
Nc1nc(Cl)nc2ncn(Cc3ccccc3)c12	21	23	27	16	5	.	.	.
C[n+]1c2n(c3ccccc31)N=C(c1ccccc1)CS2	6	12	-7	-8	12	.	.	.
O=C1c2c(Br)c(Br)c(Br)c(Br)c2C(=O)N1c1ccccn1	86*	34	76*	6	69*	75*	75*	58*
c1ccc(CSc2nc3ccccc3[nH]2)cc1	12	8	-12	.	18	.	.	.
O=C1C(=O)N(Cc2ccncc2)C(c2ccccc2F)/C1=C(\O)c1ccc2c(c1)OCCO2 (stereo not given)	-2	8	-7	14	2	.	.	.
O=Nc1ccc(NOC(=O)c2ccccc2)cc1	59*	3	44*	22	46*	54*	53*	70*
CC(C)Cc1nc2oc3c(Cl)ncnc3c2c2c1CCC2	55*	20	50*	18	37	36*	.	55*
Cc1ccc(C(C[N+](=O)[O-])c2c(C)[nH]n(-c3ccccc3)c2=O)cc1 (stereo not given)	75*	37	42*	105*	29	25	.	61*
CCOc1ccc(S(=O)(=O)N2CCCC(C(=O)NCCN3CCOCC3)C2)cc1Cl (stereo not given)	13	14	4	-1	-16	.	.	.
CCCN(Cc1ccccc1)C(=S)Nc1ccc(OC(F)F)cc1	33	-3	25	9	24	.	.	.
COc1ccc(-c2cccc(C3CC=CC4C3C(=O)N(Cc3ccccc3)C4c3ccc(OC)c(Cl)c3)c2)cc1 (stereo not given)	58*	14	49*	8	67*	37*	23	62*
O=C(Nc1ccc(N2CCCCC2)cc1)c1ccc([N+](=O)[O-])o1	74*	11	59*	2	45*	47*	38*	70*
CC(C)Cn1c(N)c(C(=O)COC(=O)CCc2nc3ccccc3s2)c(=O)n(C)c1=O	25	-3	22	8	24	.	.	.
O=C(NCCc1c[nH]c2ccccc12)c1ccc2c(c1)OCO2	-1	9	-30	-5	11	.	.	.
CCCCNC(=S)NC(=O)c1ccc([N+](=O)[O-])cc1	53*	-42	52*	10	27	30	.	53*
CCCCCC/C(=N/O)c1ccccn1	60*	40	42*	-3	57*	6	-8	52*
Cc1cc2oc(C(=O)N(Cc3ccc(N(C)C)cc3)CC3CCCO3)c(C)c2cc1C (stereo not given)	33	4	25	13	27	.	.	.
NNc1nc(-c2ccccc2)nc(-c2ccccc2)c1Br	57*	15	46*	.	42*	33*	-4	46*
N/C(=N\OC(=O)c1ccccc1Cl)c1ccc(Cl)cc1	81*	14	53*	.	79*	37*	82*	72*
N#CCc1ccc(NC(=O)CSc2nnc(C3CC3)n2C2CC2)cc1	12	19	-7	.	7	.	.	.
SMILES	tim23-1 inh	NALP3 yeast inh	tim10-1 inh	NALP1 inh	TIM10 inh	tim10-1 confirm	TIM10 conf	tim23-1 confirm
COc1ccc(C(=O)N/C(=C\c2cn(S(=O)(=O)N(C)C)c3ccccc23)C(=O)NCCN2CCOCC2)cc1OC	7	27	17	23	9	.	.	.
CCc1nc2sc3ccccc3c(=O)c2c(=O)n1Cc1ccco1	53*	24	69*	7	34	61*	.	62*
Cc1ccccc1/C(N)=N/OC(=O)/C=C/c1ccccc1	73*	-9	76*	10	76*	52*	68*	56*
CC[C@@]1(C(=O)OC)N[C@H](CN(C)S(=O)(=O)c2ccc(C(F)(F)F)cc2)[C@@H]2C(=O)N(C)C(=O)[C@@H]21	8	9	5	.	-12	.	.	.
CCc1ccc(/C=C(\C#N)C(=O)NC2CCS(=O)(=O)C2)cc1 (stereo not given)	35	13	22	.	12	.	.	.
O=C(Oc1ccccc1C(=S)N1CCOCC1)c1ccc([N+](=O)[O-])cc1[N+](=O)[O-]	54*	9	56*	4	45*	49*	49*	52*
Cc1ccccc1N(CC(=O)NCC1CCCO1)C(=O)CCC(=O)Nc1nccs1 (stereo not given)	8	7	1	3	-17	.	.	.
Nc1cccc2c1C(=O)N(C(=O)/C=C/c1ccc(F)cc1)C2=O	74*	-6	59*	9	49*	61*	47*	86*
N/C(=N\OC(=O)c1ccc(Cl)cc1Cl)c1cccnc1	52*	18	58*	-7	51*	55*	36*	42*
Cc1cc(C)c(C)c(SCC(=O)Nc2oc(C)c3c(C)n[nH]c(=O)c23)c1C	15	3	22	.	13	.	.	.
CC(C)(C)c1csc(NC(=O)C2COc3ccccc3O2)n1 (stereo not given)	40	25	35	10	23	.	.	.
CN(C)c1ccc(/C=C(/C(=O)c2ccc(Cl)cc2Cl)n2cncn2)cc1	54*	9	53*	.	51*	41*	-26	56*
COc1ccc(C(=O)Oc2ccc(F)cc2C(=O)/C=C/c2ccc(OC)c(OC)c2)cc1	39	14	24	18	27	.	.	.
N/C(=N\OC(=O)c1ccccc1Cl)c1ccccc1	57*	-1	52*	12	47*	55*	43*	52*
Cc1cccc(-n2cc(-c3ccccc3)[nH]c2=S)c1	51*	10	46*	6	20	18	.	49*
O=C(COc1ccccc1C(=O)O)Nc1ccc(SC(F)F)cc1	7	7	7	9	1	.	.	.
COc1ccc(S(=O)(=O)N2CCN(C(=O)c3cc4c(s3)CCCC4)CC2)cc1	50*	9	54*	.	22	39*	.	57*
CCC(=O)N1CCN(c2ccnc3cc(Cl)ccc23)CC1	2	14	2	.	14	.	.	.
COc1ccc(NC(=O)COC(=O)Cn2cnc3ccccc32)cc1	6	-10	1	.	0	.	.	.
Cc1[nH]n(-c2ccccc2)c(=O)c1C(C[N+](=O)[O-])c1ccc(Cl)cc1 (stereo not given)	86*	17	58*	108*	49*	48*	28	84*

Screening results: PubChem BioAssay, Sanford-Burnham Center for Chemical Genomics
